Sampled rows, rich in hits. Any-hit rate of the full collection: about 7.5%.
ELG1 genotoxic – genotoxicity induction in ELG1-luciferase HEK293T cells | HEK293T ELG1-luciferase reporter, luminescence, 16 h | Potency, µM (series often up to 46 µM), usual class: activators | actives 1.3% (n = 330,000) | AID 504466; note: nearly all actives have a fitted effect of over 60% in size
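Reporter readout depends on ELG1 protein level, which increases with genetic stress. After 16 hr compound exposure at 37 °C, luciferase activity was quantified using ONE-Glo.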
SMN2 splice up – enhancers of SMN2 splice variant expression; actives 2.8% (n = 210,000); HEK293 SMN2-luciferase splicing reporter, luminescence, 30-36 h; Potency, µM (titrated, usually from 46.1 µM), actives largely listed as activators; note: nearly all actives have a fitted effect of over 55% in size
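HEK293 cells carry an SMN2 minigene-luciferase reporter in which exon 7 inclusion puts luciferase in frame. Cells were seeded at 2000 cells/well, attached for 10-12 hours, then exposed to compounds for 30-36 hours at 37C before ONE-Glo luminescence.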
KinaseGlo FLuc – blocks Kinase-Glo luciferase, a counter-screen artifact | Q27757 | Kinase-Glo luciferase, ATP luminescence, 8 min | Potency, µM (series often up to 38.3 µM), hits mostly inhibitors | actives 0.28% (n = 200,000) | AID 1379; note: nearly all actives have a fitted effect of over 60% in size
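Recombinant Kinase-Glo luciferase, 10 uM ATP (linear range), luciferin; imidazole pH 7.2 / KCl / MgCl2 / Tween / BSA buffer; 8 min RT; luminescence.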
FLuc counter – counter-screen for miR-21 project: firefly luciferase inhibitors or activators | AID 588342 | purified FLuc, Km substrates, luminescence inhibition | actives 6.9% (n = 360,000) | Potency, µM (top dose mostly 57.5 µM), actives largely listed as inhibitors; note: nearly all actives have a fitted effect of over 55% in size
Target sequence (P08659 whole entry, looked up): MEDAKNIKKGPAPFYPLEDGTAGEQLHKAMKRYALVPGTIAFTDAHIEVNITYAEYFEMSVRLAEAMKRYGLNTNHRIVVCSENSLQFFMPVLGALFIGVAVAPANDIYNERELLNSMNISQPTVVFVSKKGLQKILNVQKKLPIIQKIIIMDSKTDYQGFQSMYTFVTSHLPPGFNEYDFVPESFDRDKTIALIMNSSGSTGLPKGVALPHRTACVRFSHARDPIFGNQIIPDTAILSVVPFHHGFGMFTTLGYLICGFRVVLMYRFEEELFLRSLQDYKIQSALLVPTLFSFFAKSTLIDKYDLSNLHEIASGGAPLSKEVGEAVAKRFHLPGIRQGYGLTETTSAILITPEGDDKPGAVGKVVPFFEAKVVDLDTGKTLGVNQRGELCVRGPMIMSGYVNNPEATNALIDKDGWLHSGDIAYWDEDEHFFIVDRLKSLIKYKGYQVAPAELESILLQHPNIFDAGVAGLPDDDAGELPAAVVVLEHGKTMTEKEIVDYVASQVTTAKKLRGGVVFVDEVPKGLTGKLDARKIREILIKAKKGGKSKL
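Biochemical qHTS of compounds, final roughly 60 µM downward over six points, against 10 nM purified firefly luciferase using Km concentrations of substrates (10 uM D-luciferin, 10 uM ATP) in Tris acetate pH 7.5 buffer; luminescence output.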
NPC1 prom act – activates the NPC1 promoter; Huh7 NPC1 promoter luciferase reporter, 24 h; Potency, µM (doses to about 9.22 µM), hits mostly activators; actives 2.4% (n = 320,000); note: nearly all actives have a fitted effect of over 60% in size
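Luminescence read-out of NPC1 promoter-driven luciferase in stably transfected Huh7 cells; compounds delivered in DMSO and left 24 h at 37C, 5% CO2, qHTS titration format.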
Rab9 prom act – activators of Rab9 promoter | Huh7 Rab9 promoter-luciferase reporter, luminescence, 24 h | Potency, µM (doses to about 9.22 µM), hits mostly activators | actives 2.8% (n = 320,000); note: nearly all actives have a fitted effect of over 60% in size
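Huh7 reporter line, Rab9 promoter upstream of luciferase. Compound exposure 24 h at 37 °C in reduced-serum medium with 10% FBS. Read-out: luminescence.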
Numbers stand for hits; 0 = inactive; ? = inconclusive; - = no result given; ! = not confirmed by another sample. Calls come from the whole dose curve; as a rule, active = well fitted curve in the direction sought with a large enough effect; inconclusive = small, poorly fitted or top-dose-only effect, or another doubt; inactive = no such curve, though single readings can be large; an effect the other way counts as inactive or inconclusive.

SMILES	ELG1 genotoxic	SMN2 splice up	KinaseGlo FLuc	FLuc counter	NPC1 prom act	Rab9 prom act
Cc1ccccc1Nc1nc(-c2sc(NC(=O)c3ccco3)nc2C)cs1	0	0	0	?	0	0
CCc1ccc(/C=C2\Oc3c(ccc(O)c3CN3CCN(C)CC3)C2=O)cc1	0	-	-	12µM	?	0
Cc1ccc(NC(=O)NCc2nc3ccccc3n2C)cc1	0	-	-	0	0	0
O=C1/C(=C\c2ccc3ccccc3c2)CCCc2ccccc21	9.2µM	0	0	2.1µM	0	0
COC(=O)CSc1ccc2c(N)c(C(=O)OC)sc2c1	0	?	0	19µM	0	0
CC(=O)Oc1oc(-c2ccccc2)nc1/C=N/c1ccccn1	?	?	?	21.3µM	0	0
Cc1cc(C)n2nc(-c3ccc(Br)cc3)cc2n1	?	-	-	2.7µM	3.5µM	?
COc1ccc2cc(CCNS(=O)(=O)c3ccc(C)cc3)c(=O)[nH]c2c1	-	0	-	0	-	-
O=C(Nc1ccccc1F)NC1CCCCCCC1	?	-	-	12µM	?	4µM
CCOc1ccc(-c2nc(-c3ccccc3C)no2)cc1	0.73µM	1.6µM	?	1.1µM	0.63µM	0.45µM
CC1(C)c2ccccc2-c2nc3ccccc3cc2C1O (stereo not drawn)	0	-	-	15.1µM	0	0
CC(C)OC(=O)c1ccc(NC(=O)CSc2nc3ncccc3[nH]2)cc1	0	0	0	17µM	0	0
Cc1cc(C)c2c(=O)cc(C(=O)Nc3sc4c(c3C(=O)NCC3CCCO3)CCCC4)oc2c1 (stereo not drawn)	-	0	-	0	-	-
CCOC(=O)c1cc2c(ccc3ccccc32)oc1=O	0	-	0	?	0	0
CC(C)c1ccc(OC(=O)c2cc(-c3ccc(Cl)cc3)on2)cc1	-	-	-	0	-	-
COc1ccc(C(=O)/C=C/c2ccc(OC3CSC3)cc2)cc1OC	0	0	0	?	0	0
COc1ccc2sc(NC(=O)CC(C)C)nc2c1	18µM	?	0	11µM	?	4.5µM
CCn1cc2nc(SCc3ccc(F)cc3)n(Cc3ccc(Cl)cc3)c(=O)c2n1	-	-	-	0	-	-
COc1cc(Nc2nc3ccc(Cl)cc3nc2-n2nc(C)cc2C)cc(OC)c1	-	0	-	0	-	-
CC1CCc2sc(C(=O)OCC(=O)NCc3ccccc3)cc2C1 (stereo not drawn)	0	-	-	0	0	0
COC(=O)C(Cc1c[nH]c2ccccc12)NC(=O)c1cc(-c2ccc(OC)c(OC)c2)oc1C (stereo not drawn)	0	0	0	0	0	0
COc1ccc(C(=O)Nc2ccc3c(c2)OCCO3)cc1	?	1.8µM	0	0.85µM	0.45µM	0.71µM
CCOC(=O)c1ccc(NC(=O)CSc2ccc(-c3ccccn3)nn2)cc1	?	-	-	10.7µM	0	0
CC(=O)C(=Cc1cc(C)n(-c2ccccc2)c1C)C(C)=O	0	0	0	19µM	0	0
O=C(CN1C(=O)NC2(CCCC2)C1=O)OCc1ccccc1F	0	-	-	0	0	0
SMILES	ELG1 genotoxic	SMN2 splice up	KinaseGlo FLuc	FLuc counter	NPC1 prom act	Rab9 prom act
CCOC(=O)C1CCN(C(=O)COC(=O)CNC(=O)c2sc3ccccc3c2Cl)CC1	0	-	-	9.53µM	0	0
CC1=Nc2ccccc2/C1=C/c1c(N)n2c(S(=O)(=O)CC(C)C)nsc2nc1=O	0	0	0	17µM	0	0
CCOC(=O)CSc1nnc(-c2ccc(OC)cc2OC)o1	0	0	0	9.53µM	0	0
Cc1ccc(C(=O)Cn2cnc3ccccc3c2=O)cc1	?	11µM	0	21µM	?	2.5µM
CCOC(=O)c1csc(-c2ccc3c(c2)CCO3)n1	?	-	-	4.78µM	3.55µM	2.24µM
Cc1cc2cc(CN(CCN(C)C)C(=S)NCc3ccco3)c(=O)[nH]c2cc1C	0	0	0	0	0	0
COc1cccc([C@@H]2Oc3ccc(Br)cc3C(=O)[C@H]2OC(=O)Nc2ccc(C)c(Br)c2)c1	-	0	0	-	-	-
CCOc1ccc(N=C2NC(=O)S/C2=C\c2ccc(Cl)cc2)cc1	0	0	0	0	0	0
CCOc1ccc(NC(=O)Cc2cccc3ccccc23)c([N+](=O)[O-])c1	0	0	0	0	0	0
O=C(Cc1ccccc1)NCCSCc1ccco1	0	0	0	0	0	0

Source: PubChem
